These results are taken from PubChem BioAssay (Tox21).

Inconclusive results are not listed. The source holds several records for some structures; these can differ, active in one and inactive in another. Active and inactive are the calls of the source. Unless noted, calls follow the shape of the dose curve; as a rule, active = well fitted curve in the direction sought with a large enough effect in the repeat runs; inconclusive = weak or mixed curves; inactive = no such curve, though single readings can be large; an effect the other way counts as inactive or inconclusive.

In test [1] the target is Estrogen receptor (Homo sapiens) (UniProt P03372). Put plainly: qHTS assay to identify small molecule antagonists of the estrogen receptor alpha (ER-alpha) signaling pathway using the BG1 cell line in the presence of 0.1 nM 17-beta-estradiol (AID 1259244). Also: nearly all actives have a fitted effect of over 50% in size. The method in brief:
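VM7Luc4E2; 4xERE-luciferase; 0.1 nM E2 final; 22 h co-incubation, 37C; ONE-Glo luminescence after 30 min at room temperature.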

Test [2] can be described thus: qHTS assay to identify small molecule HDAC inhibitors (AID 1259364).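 Also: wild-type HCT-116 cells with endogenous class I/II HDAC activity; top concentration of the series differs between compounds; nearly all actives have a fitted effect of over 45% in size.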 The method in brief: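 Relative class I and II HDAC activity is taken from the luminogenic signal in HCT-116 cells, with compound exposure 2 hr and reagent development 30 min at room temperature.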
Test [3] can be described thus: qHTS assay to identify small molecule HDAC inhibitors - cell viability counter screen (AID 1259365). Also: series mostly up to about 92 µM; nearly all actives have a fitted effect of over 50% in size. The method in brief:
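Following a 2hr exposure of overnight-plated wild-type HCT-116 cells to DMSO-delivered compounds, CellTiter-Glo was added and luminescence recorded after 30min at room temperature.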

Test [4] can be described thus: qHTS assay to identify small molecule agonists of the sonic hedgehog signaling (Shh) pathway - cell viability counter screen (AID 1259366). Also: nearly all actives have a fitted effect of over 50% in size. Also: potency is read from the fitted curve at half-maximal effect. Put shortly: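 After a 4hr attachment at 37C, NIH/3T3 cells bearing an integrated Gli1-driven luciferase reporter were dosed with compounds. Treatment lasted 24hr, with the final hour including CellTiter-Fluor for a fluorescence viability measurement.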

Test [5] in a line: qHTS assay to identify small molecule antagonists of the sonic hedgehog signaling (Shh) pathway - cell viability counter screen (AID 1259367). Also: nearly all actives have a fitted effect of over 55% in size. Also: potency is read from the fitted curve at half-maximal effect. The method in brief: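 After a 4 hr settling period, 3T3 Gli1-Luc cells were treated with DMSO-dissolved chemicals and conditioned medium, kept 24 hr at 37C in 5% CO2, and assayed for viability by CellTiter-Fluor fluorescence following 1 hr reagent incubation.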

The nature of test [6]: qHTS assay to identify small molecule agonists of the sonic hedgehog signaling (Shh) pathway (AID 1259368; calls by dose curve;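 also: NIH/3T3-derived 3T3Gli1-Luc cells carrying a stable Gli1-driven firefly luciferase reporter; series mostly up to about 92 µM; nearly all actives have a fitted effect of over 15% in size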). The method in brief: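 Mouse fibroblast (NIH/3T3) reporter cells with stably integrated Gli1-Luc were treated 24 hr with compound; firefly luciferase luminescence served as the read-out.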
Test [7] is described as follows: qHTS assay to identify small molecule antagonists of the sonic hedgehog signaling (Shh) pathway (AID 1259369; calls by dose curve; also: nearly all actives have a fitted effect of over 45% in size; also: potency is read from the fitted curve at half-maximal effect). Put shortly: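 Conditioned medium drives Shh signalling in 3T3Gli1-Luc cells; compounds in DMSO co-applied, 24hr at 37 C, then luciferase luminescence.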
The target in test [8] is Estrogen receptor beta (Homo sapiens) (UniProt Q92731). Put plainly: qHTS assay to identify small molecule agonists of the estrogen receptor beta (ER-beta) signaling pathway (AID 1259377; active = well fitted activation curve with a large enough effect in the signal ratio in the repeat runs, not every such curve was filed as active; the % refers to the signal ratio). The method in brief:
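In HEK293T cells bearing a UAS-beta-lactamase reporter under ER-beta control, DMSO-delivered compounds were incubated for 16 hr at 37C. Activity was detected as fluorescence 2 hours after LiveBLAzer B/G FRET substrate addition.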

For test [9] the target is unchanged. Put plainly: qHTS assay to identify small molecule antagonists of the estrogen receptor beta (ER-beta) signaling pathway (AID 1259378; active = well fitted inhibition curve with a large enough effect in the signal ratio in the repeat runs, not every such curve was filed as active; the % refers to the signal ratio). Put shortly: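 ER-beta-UAS-bla HEK293T (GripTite) cells in 2% charcoal-stripped FBS medium were preincubated 6 hr at 37C, dosed with compound, then stimulated with 1 nM E2 (final) for 16 hr; beta-lactamase reporter read by B/G FRET fluorescence after 2 hr substrate loading.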

Test [10] can be described thus: qHTS assay to identify small molecule agonists of the androgen receptor (AR) signaling pathway in the presence of an antagonist - cell viability counter screen (AID 1259379).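 Also: MDA-kb2 human breast cancer cells carrying an MMTV luciferase reporter; series mostly up to about 92 µM; nearly all actives have a fitted effect of over 25% in size.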 Put shortly:
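A CellTiter-Fluor read-out measured viability of MDA-kb2 reporter cells (MMTV promoter with AR and GR response elements). Treatment: nilutamide 3.0uM final with compounds at 15 concentrations, 16 hr, 37C, 0% CO2.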

The nature of test [11]: qHTS assay to identify small molecule agonists of the estrogen receptor beta (ER-beta) signaling pathway - cell viability counter screen (AID 1259380). Also: nearly all actives have a fitted effect of over 30% in size. The method in brief:
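Cells used were ER-beta-UAS-bla HEK293T in medium with 2% charcoal-stripped FBS. They were treated for 16 hr at 37C. Viability came from CellTiter-Glo luminescence.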

Test [12] can be described thus: qHTS assay to identify small molecule antagonists of the estrogen receptor beta (ER-beta) signaling pathway - cell viability counter screen (AID 1259382). Also: series mostly up to about 92 µM; nearly all actives have a fitted effect of over 55% in size. The method in brief:
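Agonist-stimulated (1nM E2) ER-beta-UAS-bla HEK293T cells are incubated with library compounds for 16 hr at 37C. Cell viability is then assessed in the reporter-assay wells by adding CellTiter-Glo and reading luminescence after 30 min.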

The target of test [13] is Estrogen receptor (Homo sapiens) (UniProt P03372). The test can be described thus: qHTS assay to identify small molecule agonists of the estrogen receptor alpha (ER-alpha) signaling pathway in the presence of an antagonist (AID 1259383; calls by dose curve; also: top concentration of the series differs between compounds; nearly all actives have a fitted effect of over 15% in size). Put shortly: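 Using VM7Luc4E2 cells seeded 24hr before treatment, antagonist ICI-182,780 (10.0nM final) was added, followed by compounds at 15 concentrations. Plates incubated 22hr; ONE-Glo luminescence quantified reporter activity.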

A short description of test [14]: qHTS assay to identify small molecule agonists or antagonists of the thyroid stimulating hormone receptor (TSHR) signaling pathway - wild type cell line counter screen (AID 1259384; calls by dose curve). The method in brief: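 Wild-type HEK293 cells were plated 18 h at 37 C/5% CO2, pin-dosed with compound plus Ro20-1724 medium, held 30 min at room temperature, then given cAMP-d2 and anti-cAMP-cryptate; fluorescence was read after 1 h. Fifteen concentrations, triplicate.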

Test [15] concerns the target Thyrotropin receptor (Homo sapiens) (UniProt P16473). The test can be described thus: qHTS assay to identify small molecule antagonists of the thyroid stimulating hormone receptor (TSHR) signaling pathway (AID 1259385; calls by dose curve; also: nearly all actives have a fitted effect of over 20% in size). The method in brief: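 TSHR-HEK293 cells were plated and held 18 h at 37C/5% CO2, then given compound plus Ro20-1724 and stimulated with TSH at 1.5 ng/mL final. After 30 min at room temperature, cAMP was detected with cAMP-d2/anti-cAMP-cryptate (1 h) by fluorescence.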

Test [16] is described as follows: qHTS assay to identify small molecule agonists of the estrogen receptor alpha (ER-alpha) signaling pathway in the presence of an antagonist - cell viability counter screen (AID 1259386).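 Also: series mostly up to about 92 µM; cells exposed to compounds for 22 h at 37 °C before the viability read; nearly all actives have a fitted effect of over 30% in size.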 The method in brief: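 ICI-182,780 at 10.0nM final accompanies the compound titration (15 concentrations, 22hr, 37C) on VM7Luc4E2 cells. The CellTiter-Fluor fluorescence readout runs in the same wells as the luciferase assay.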

Test [17] has as its target Progesterone receptor (Homo sapiens) (UniProt P06401). Put plainly: qHTS assay to identify small molecule agonists of the progesterone receptor (PR) signaling pathway (AID 1346784; calls by dose curve; also: nearly all actives have a fitted effect of over 30% in size). Put shortly: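 Using charcoal-stripped serum (2%) to limit endogenous steroids, PR-UAS-bla HEK 293T cells received compounds for 16 hr at 37C after 6 hr plating; beta-lactamase FRET fluorescence was recorded following 2 hr substrate loading at room temperature.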

Test [18] shares this target. The test can be described thus: qHTS assay to identify small molecule antagonists of the progesterone receptor (PR) signaling pathway (AID 1346795; active = well fitted inhibition curve with a large enough effect in the signal ratio in the repeat runs, not every such curve was filed as active; the % refers to the signal ratio). Put shortly:
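Inhibition of R5020-induced (1 nM final) beta-lactamase reporter signal in PR-UAS-bla HEK293T cells was scored by FRET fluorescence after overnight (16 hr) compound treatment.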

Test [19] is described as follows: qHTS assay to identify small molecule phospholipidosis (PLD) inducers (AID 1259344; active = well fitted curve in the direction sought with a large enough effect; an effect the other way counts as inactive or inconclusive). Put shortly:
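HepG2 cells grown on collagen I take up LipidTOX Red while exposed to compound for 24 h; after fixation they are imaged at 20x and pit metrics are extracted.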

Sequence of Progesterone receptor (Homo sapiens) (P06401 whole entry, looked up): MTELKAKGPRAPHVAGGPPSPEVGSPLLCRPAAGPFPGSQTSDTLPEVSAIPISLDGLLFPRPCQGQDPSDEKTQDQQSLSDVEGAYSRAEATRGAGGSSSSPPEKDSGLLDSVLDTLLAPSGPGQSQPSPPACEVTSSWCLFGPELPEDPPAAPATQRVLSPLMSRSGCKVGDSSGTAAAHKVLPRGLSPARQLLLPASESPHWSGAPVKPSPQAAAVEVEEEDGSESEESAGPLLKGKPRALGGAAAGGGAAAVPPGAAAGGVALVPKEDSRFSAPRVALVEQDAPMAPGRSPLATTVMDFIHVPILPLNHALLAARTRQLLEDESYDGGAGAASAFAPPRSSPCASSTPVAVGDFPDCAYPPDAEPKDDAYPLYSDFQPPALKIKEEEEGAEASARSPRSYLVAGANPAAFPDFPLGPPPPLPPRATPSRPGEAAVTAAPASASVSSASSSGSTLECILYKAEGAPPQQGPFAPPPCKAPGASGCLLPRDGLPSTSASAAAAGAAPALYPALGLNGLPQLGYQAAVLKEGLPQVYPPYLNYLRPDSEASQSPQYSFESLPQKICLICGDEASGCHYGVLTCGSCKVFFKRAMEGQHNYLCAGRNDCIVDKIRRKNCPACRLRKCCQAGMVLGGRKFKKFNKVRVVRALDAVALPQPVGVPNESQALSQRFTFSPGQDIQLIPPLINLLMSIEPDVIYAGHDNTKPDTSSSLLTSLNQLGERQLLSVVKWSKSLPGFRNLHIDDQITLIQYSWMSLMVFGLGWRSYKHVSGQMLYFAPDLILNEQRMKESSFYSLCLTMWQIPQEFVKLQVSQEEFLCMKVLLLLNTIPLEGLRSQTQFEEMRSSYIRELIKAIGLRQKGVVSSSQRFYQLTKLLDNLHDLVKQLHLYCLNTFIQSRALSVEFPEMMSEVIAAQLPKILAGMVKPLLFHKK
Sequence of Thyrotropin receptor (Homo sapiens) (P16473 whole entry, looked up): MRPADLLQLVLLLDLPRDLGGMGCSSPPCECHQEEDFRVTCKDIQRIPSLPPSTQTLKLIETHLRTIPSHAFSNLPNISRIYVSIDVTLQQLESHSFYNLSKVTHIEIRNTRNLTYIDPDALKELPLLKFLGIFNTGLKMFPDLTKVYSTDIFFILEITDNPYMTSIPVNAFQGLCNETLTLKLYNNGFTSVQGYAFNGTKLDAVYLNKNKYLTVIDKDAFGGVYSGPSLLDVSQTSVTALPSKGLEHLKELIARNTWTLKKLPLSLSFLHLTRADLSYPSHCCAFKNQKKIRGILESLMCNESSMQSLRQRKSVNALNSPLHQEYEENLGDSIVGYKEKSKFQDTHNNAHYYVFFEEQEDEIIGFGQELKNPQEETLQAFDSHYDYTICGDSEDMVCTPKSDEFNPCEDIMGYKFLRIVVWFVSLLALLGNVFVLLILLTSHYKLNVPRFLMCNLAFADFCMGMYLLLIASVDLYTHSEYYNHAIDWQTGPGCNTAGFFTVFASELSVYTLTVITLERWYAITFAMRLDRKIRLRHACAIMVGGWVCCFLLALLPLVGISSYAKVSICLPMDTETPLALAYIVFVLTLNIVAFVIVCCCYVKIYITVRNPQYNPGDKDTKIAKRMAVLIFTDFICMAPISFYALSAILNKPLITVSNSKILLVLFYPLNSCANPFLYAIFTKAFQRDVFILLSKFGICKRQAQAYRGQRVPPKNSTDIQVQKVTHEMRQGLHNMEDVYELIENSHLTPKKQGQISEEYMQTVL
Sequence of Estrogen receptor (Homo sapiens) (P03372 whole entry, looked up): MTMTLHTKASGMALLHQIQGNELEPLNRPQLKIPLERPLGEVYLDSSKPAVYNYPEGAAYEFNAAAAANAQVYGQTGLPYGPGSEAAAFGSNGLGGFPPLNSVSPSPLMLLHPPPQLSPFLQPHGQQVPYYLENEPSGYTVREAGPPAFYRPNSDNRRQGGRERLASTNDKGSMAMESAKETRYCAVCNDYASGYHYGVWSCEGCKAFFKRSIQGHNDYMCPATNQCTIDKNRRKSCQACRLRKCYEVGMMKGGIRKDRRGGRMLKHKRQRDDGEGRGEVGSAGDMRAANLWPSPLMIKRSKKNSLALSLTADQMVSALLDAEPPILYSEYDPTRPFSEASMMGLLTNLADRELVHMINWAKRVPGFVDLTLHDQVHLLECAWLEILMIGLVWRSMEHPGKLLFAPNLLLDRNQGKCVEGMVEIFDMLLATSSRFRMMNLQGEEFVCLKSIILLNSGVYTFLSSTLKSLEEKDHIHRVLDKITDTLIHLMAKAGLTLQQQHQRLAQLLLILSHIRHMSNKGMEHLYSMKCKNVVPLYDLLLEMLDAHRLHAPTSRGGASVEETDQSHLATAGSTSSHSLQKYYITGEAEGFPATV
Sequence of Estrogen receptor beta (Homo sapiens) (Q92731 whole entry, looked up): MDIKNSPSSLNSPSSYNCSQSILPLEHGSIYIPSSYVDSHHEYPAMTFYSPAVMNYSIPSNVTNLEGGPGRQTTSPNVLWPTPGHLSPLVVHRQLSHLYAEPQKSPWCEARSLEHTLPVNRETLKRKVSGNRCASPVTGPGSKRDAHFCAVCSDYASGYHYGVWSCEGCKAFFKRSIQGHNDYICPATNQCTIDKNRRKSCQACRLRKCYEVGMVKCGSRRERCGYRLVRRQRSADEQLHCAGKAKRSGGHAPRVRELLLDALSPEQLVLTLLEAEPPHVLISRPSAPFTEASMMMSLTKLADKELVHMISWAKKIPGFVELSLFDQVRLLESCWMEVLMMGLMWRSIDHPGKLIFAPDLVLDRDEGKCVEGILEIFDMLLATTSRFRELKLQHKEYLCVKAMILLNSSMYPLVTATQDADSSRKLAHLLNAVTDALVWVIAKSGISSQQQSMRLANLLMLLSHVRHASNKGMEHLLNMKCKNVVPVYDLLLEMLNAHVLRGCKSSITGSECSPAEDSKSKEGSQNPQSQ

Turning to `COC(=O)NS(=O)(=O)c1ccc(N)cc1`, the Potency entry in [1], in test [2], in test [4], in [5], in test [7] and in [8] was “inactive” throughout. For the same compound, the Potency entry in [11], in test [12], in [13], in [15] and in test [18] was “inactive” each time. Also, the call in [3], in test [6], in [9], in test [10], in test [14] and in test [16] was inactive. Moreover, the result in test [17] was inactive.

As to `Cc1ccc([N+](=O)[O-])cc1C`, the Potency entry in test [1], in [2], in [4], in test [5], in test [7] and in test [8] was “inactive” throughout. In addition, the Potency result in test [11], in test [12], in [13], in test [15] and in test [18] was “inactive” throughout. The compound was called inactive in test [3], in [6], in [9], in [10], in [14] and in test [16]. Besides, the compound was classed as inactive in test [17].

On to `CCOC(=O)c1ccccc1C(=O)OCC`, for which the Potency result in test [1], in test [2], in test [4], in test [5], in test [11] and in [12] was “inactive” throughout. For the same compound, the Potency entry in test [13], in [15] and in test [18] was “inactive” each time. For the same compound, the compound was classed as inactive in test [19], in test [3], in [6], in test [10], in [14] and in test [16]. Besides, in test [17], the outcome was inactive.

For the compound `O=Cc1cccc(Oc2ccccc2)c1`, the Potency result in test [1], in test [2], in test [4], in test [5], in test [7] and in test [8] was “inactive” in each case. In addition, the Potency entry in test [11], in test [12], in test [13], in test [15] and in test [18] was “inactive” throughout. The call in test [3], in [6], in test [9], in test [10], in test [14] and in test [16] was inactive. Further, in test [17], the result was inactive.

For the compound `CCOP(=S)(OCC)Oc1cnc2ccccc2n1`, the Potency result in [1], in [2], in test [4], in test [5], in test [8] and in test [11] was “inactive” each time. Besides, the Potency result in test [12], in test [13], in test [15] and in test [18] was “inactive” in each case. In addition, the compound was called inactive in test [3], in [6], in [9], in [10], in [14] and in test [16]. Besides, the outcome in test [17] was inactive. Further, the Potency in test [7] was 27.3 µM (active).

As for `COc1ccc2c3c1O[C@H]1[C@@H](O)C=C[C@H]4[C@@H](C2)N(C)CC[C@@]341`, the Potency result in [1], in test [2], in test [11], in test [12], in test [13] and in test [15] was “inactive” throughout. The Potency entry in test [18] was “inactive”. Also, the outcome in test [19], in test [3], in test [6], in test [10], in test [14] and in test [16] was inactive. Besides, in test [17], the call was inactive. The Potency in test [4] is 21.3 µM (active) and inactive; in test [5] it was 26.9 µM (active) and inactive.

Take `[O-][Cl+2]([O-])O`: the Potency result in test [1], in [2], in test [4], in test [5], in [7] and in [8] was “inactive” throughout. In addition, the Potency result in test [11], in test [12], in [13], in test [15] and in [18] was “inactive” each time. Also, the outcome in test [3], in test [6], in [9], in test [10], in [14] and in test [16] was inactive. Also, the outcome in [17] was inactive.

As to `COC(=O)c1ccccc1C(=O)OC`, the Potency entry in test [1], in [2], in [4], in [5], in test [7] and in test [8] was “inactive” in each case. Moreover, the Potency result in test [11], in [12], in test [13], in test [15] and in test [18] was “inactive” each time. Also, the outcome in test [19], in test [3], in test [6], in test [9], in test [10] and in [14] was inactive. For the same compound, the result in test [16] and in [17] was inactive.
